Bioassay records as filed in PubChem.
Rows were chosen to be rich in hits. Some 1.8% of all compounds tested hit in one or more screens of this group.
LYPLA2 counter: blocks human lysophospholipase 2, a PME1 counter-screen; O95372; recombinant LYPLA2, FP-Rh probe fluorescence polarization; inhibition, % at 5.9 µM; hit rate 0.38% among 320,000;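 active = inhibition above the screen-wide mean plus 3 SD, limit set per campaign, cut at about 26% in these data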;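 note: 0% = LYPLA2 with DMSO and 100% = wells lacking LYPLA2 enzyme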
GSTO1 inh: counter-screen for RBBP9 inhibitors: inhibitors of human GSTO1; P78417; recombinant GSTO1, activity-based probe fluorescence polarization; inhibition, % at 5.96 µM; hit rate 1.1% among 300,000; AID 1974;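 active = inhibition above the campaign mean inhibition plus 3 SD, cut at about 35% in these data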;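 note: 0% = GSTO1-1 with DMSO and 100% = wells lacking GSTO1-1 enzyme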
Target sequence (P78417 whole entry, looked up): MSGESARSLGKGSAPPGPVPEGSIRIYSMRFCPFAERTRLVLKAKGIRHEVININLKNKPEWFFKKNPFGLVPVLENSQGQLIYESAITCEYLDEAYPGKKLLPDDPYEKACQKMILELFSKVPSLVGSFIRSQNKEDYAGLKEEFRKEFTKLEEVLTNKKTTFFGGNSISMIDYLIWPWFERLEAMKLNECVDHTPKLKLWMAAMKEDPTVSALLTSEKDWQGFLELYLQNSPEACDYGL
LYPLA1 inh: counter-screen for PME1 inhibitors: inhibitors of human LYPLA1; O75608; recombinant LYPLA1, FP-Rh probe fluorescence polarization; inhibition, % at 5.9 µM; hit rate 0.16% among 320,000; AID 2174;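 active = inhibition above the mean of all tested compounds plus 3 SD, set per campaign, cut at about 14% in these data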;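 note: inhibitors block serine hydrolase probe labeling of LYPLA1 so polarization falls; 0% = enzyme with DMSO and 100% = wells lacking LYPLA1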
PME-1 primary: blocks human protein phosphatase methylesterase 1 | hit rate 0.53% among 320,000 | recombinant PME-1, FP-Rh probe fluorescence polarization | AID 2130 | Q9Y570 | inhibition, % at 5.9 µM;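 active = inhibition above the campaign mean of all compounds plus 3 SD, cut at about 26% in these data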;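 note: competitive labeling of PME-1 active site by serine hydrolase directed probe; 0% = PME-1 with DMSO and 100% = wells lacking PME-1 enzyme; inhibitors block probe labeling so polarization falls and inhibition rises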
Target sequence (Q9Y570 whole entry, looked up): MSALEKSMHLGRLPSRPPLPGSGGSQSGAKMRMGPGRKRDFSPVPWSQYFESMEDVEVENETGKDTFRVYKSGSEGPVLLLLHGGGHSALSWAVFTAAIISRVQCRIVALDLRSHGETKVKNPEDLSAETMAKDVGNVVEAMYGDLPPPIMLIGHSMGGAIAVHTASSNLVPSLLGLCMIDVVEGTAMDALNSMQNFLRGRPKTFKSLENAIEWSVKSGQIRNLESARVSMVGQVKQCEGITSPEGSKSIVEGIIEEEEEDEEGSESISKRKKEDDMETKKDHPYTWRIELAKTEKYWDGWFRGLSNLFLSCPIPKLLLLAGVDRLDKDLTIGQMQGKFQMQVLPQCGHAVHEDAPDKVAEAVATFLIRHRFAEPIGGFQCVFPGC
PAD4 inh: PAD4 (human) enzyme inhibition; recombinant PAD4, RCA probe fluorescence polarization; inhibition, % at 6.36 µM; hit rate 0.41% among 330,000; AID 485272;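 active = percent inhibition above a cutoff equal to the mean of all tested compounds plus 3 SD, cut at about 15% in these data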;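 note: 0% = PAD4 with RCA probe and DMSO and 100% = probe without PAD4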
Fam108B counter: Fam108B inhibition, counter-screen for RBBP9 inhibitors. hit rate 0.33% among 300,000. inhibition, % at 9.51 µM. AID 1947. recombinant Fam108B, FP-Rh probe fluorescence polarization;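 active = inhibition above the screen mean inhibition plus 3 SD, computed separately per campaign, cut at about 18% in these data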;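 note: inhibitors lower polarization as less probe binds the enzyme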
LYPLA1 conf: counter-screen for PME1 inhibitors: confirmation of human LYPLA1 inhibitors | inhibition, % at 5.9 µM | AID 2233 | hit rate 69% among 480 | recombinant LYPLA1, FP-Rh probe fluorescence polarization | shares compounds with LYPLA1 inh;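 active = mean inhibition across replicates above the hit cutoff set in the primary screen, cut at about 15% in these data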;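 note: loss of FP-Rh probe labeling of LYPLA1 seen as lower polarization; 0% = LYPLA1 with DMSO and 100% = wells lacking LYPLA1 enzyme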
LYPLA2 conf: LYPLA2 (human) inhibition, confirmation counter-screen; shares compounds with LYPLA2 counter; recombinant LYPLA2, FP-Rh probe fluorescence polarization; inhibition, % at 5.9 µM; hit rate 72% among 1,100; AID 2232;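 active = mean inhibition across replicates above the hit cutoff set in the primary screen, cut at about 26% in these data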;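 note: blocked labeling of the enzyme by serine hydrolase FP-Rh probe lowers polarization; 0% = enzyme with DMSO and 100% = wells lacking LYPLA2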
Active calls of the source: *; . = no result given.

SMILES | LYPLA2 counter | GSTO1 inh | LYPLA1 inh | PME-1 primary | PAD4 inh | Fam108B counter | LYPLA1 conf | LYPLA2 conf
COc1ccccc1-n1cc(C(=O)NCC(=O)N2CCN(Cc3ccccc3)CC2)c2ccccc2c1=O | 84.1* | 5.2 | 16.4* | 2.5 | -1.7 | -4.9 | 21.7* | 80.9*
Cc1cccc(C)c1NC(=O)c1cccc2c1-c1ccccc1C2=O | 7.9 | -0.6 | 0.7 | -1.3 | -1.6 | 0.3 | . | .
COc1ccc(C(=O)NC(=S)Nc2ccc(N3CCN(C(C)=O)CC3)cc2)cc1[N+](=O)[O-] | 70.2* | -1.6 | 54.8* | 1.3 | -2.4 | 0.3 | 63.1* | 75.1*
Nc1nc(SCC(=O)Nc2ccc3c(c2)CCC3)n[nH]1 | -8.2 | 2.0 | -1.6 | 4.1 | -0.3 | 2.4 | . | .
C=CCN(c1ccccc1)S(=O)(=O)c1cccc(C(=O)N(CC)CC(=O)Nc2c(F)cccc2F)c1 | 2.1 | -0.9 | 5.2 | 0.5 | 0.2 | -2.5 | . | .
COC1=C(Nc2ccc(C)cc2)C(=O)c2ccccc2C1=O | 6.9 | 32.4 | 2.7 | 11.3 | -8.5 | 4.6 | . | .
CCCCCOc1ccc(C(=O)CCC(=O)N2CCCC2)cc1 | 1.7 | 0.5 | 0.1 | 0.9 | -3.5 | 0.6 | . | .
CC1CCCCN1C(=O)c1cc2ccccc2cc1O (stereo not drawn) | 5.8 | -1.8 | 2.8 | 2.3 | -2.0 | 3.5 | . | .
CC(=O)Nc1ccc(C=NNc2ccc([N+](=O)[O-])cc2S(=O)(=O)Nc2ccccc2C(=O)O)cc1 | . | . | . | . | -4.2 | . | . | .
COc1ccc(-n2cc(-c3ccccc3)c3c(NN4CCOCC4)ncnc32)cc1 | 0.2 | 2.0 | 14.3* | 0.1 | -1.2 | -4.3 | 26.9* | .
COc1ccc2c(c1)C(=O)[C@H](O)[C@@H](c1ccc(OC)c(Br)c1)O2 | 92.6* | 4.7 | 44.1* | 19.4 | -1.4 | -0.4 | 41.5* | 93.1*
CCC12OC(=N)C(C#N)(C1C)C(C#N)(C#N)C(c1ccccc1)O2 (stereo not drawn) | 0.7 | 0.0 | -2.1 | -0.6 | 3.0 | 0.3 | . | .
CSc1ccccc1C(=O)N(C)C(c1ccccc1)c1ccccc1 | 0.4 | 1.8 | 2.4 | 24.6 | 1.7 | -2.8 | . | .
COc1ccc(CNC(=O)Cn2ccc3cc(S(=O)(=O)N4CCCC4)ccc32)cc1OC | 12.7 | 6.8 | 24.2* | 7.5 | 2.2 | 3.4 | 3.0 | .
Cc1ccc(CN2CCN(/N=C/C=C/c3ccccc3[N+](=O)[O-])CC2)cc1 | 71.1* | 8.6 | 32.9* | -3.7 | -2.7 | 3.5 | 52.6* | 76.7*
N=c1oc2cc(O)ccc2cc1C(=O)Nc1ccccn1 | -0.5 | 7.4 | -1.4 | -4.5 | -0.9 | -0.7 | . | .
c1ccc(CN2CCN(CCCNc3ccc4nnc(-c5ccccc5)n4n3)CC2)cc1 | 38.5* | 2.2 | 36.0* | 2.8 | 4.9 | -1.7 | 38.2* | 29.0*
COc1cc(/C=N/NC(=O)CCn2nnc3ccccc32)ccc1O | 1.5 | -0.9 | -2.9 | 5.9 | -2.3 | -0.4 | . | .
CCN(CC)S(=O)(=O)c1cccc(NC(=O)COC(=O)C2CC3C=CC2C3)c1 (stereo not drawn) | 12.6 | 2.5 | 30.4* | 1.2 | 4.3 | 11.0 | 28.1* | .
O=Cc1ccc(-n2nncc2-c2ccc([N+](=O)[O-])cc2)cc1 | 2.5 | 4.4 | 1.7 | -2.4 | -1.3 | 1.3 | . | .
COc1cc(OC)c(OC)cc1/C=C1\Oc2cc(OCC(=O)N3Cc4ccccc4C[C@H]3C(=O)O)ccc2C1=O | -5.9 | -74.4 | 25.1* | -11.8 | 2.8 | 2.4 | 21.7* | .
CCOc1ccc(/C=N/Nc2cc(N3CCOCC3)nc(C)n2)c(O)c1 | 13.5 | 8.0 | 30.5* | 30.0* | -2.7 | 9.5 | 33.3* | .
COc1ccc(OCC(O)CN2CCC(CN3C(=O)c4cccc5cccc(c45)C3=O)CC2)cc1 (stereo not drawn) | 68.6* | 25.0 | 20.0* | -2.9 | 1.4 | -2.7 | 23.1* | 69.3*
CN(C)c1ccc(S(=O)(=O)NCC(=O)N2CCN(c3ccccc3)CC2)cc1[N+](=O)[O-] | 28.0* | 7.9 | 18.0* | 7.7 | -3.2 | 0.9 | 23.6* | 26.4*
CC(=O)N1CCC2(CC1)C/C(=N\NC(=S)Nc1ccc(C)cc1)c1cc(O)ccc1O2 | 49.5* | -16.7 | 22.4* | 4.2 | -1.3 | 6.2 | 31.5* | 54.1*
SMILES | LYPLA2 counter | GSTO1 inh | LYPLA1 inh | PME-1 primary | PAD4 inh | Fam108B counter | LYPLA1 conf | LYPLA2 conf
O=[N+]([O-])c1ccc(Sc2cccc3cccnc23)c([N+](=O)[O-])c1 | 4.3 | -14.7 | -0.2 | -5.0 | 3.4 | -0.2 | . | .
COc1ccc(-n2nc(C(=O)NCC(=O)N3CCN(c4cccc(Cl)c4)CC3)c3ccccc3c2=O)c(OC)c1 | 82.8* | -4.2 | 49.3* | 4.3 | 3.5 | -3.7 | 49.0* | 68.5*
O=c1c(O)c(-c2ccccc2)oc2cc(O)cc(O)c12 | . | . | . | . | -4.5 | . | . | .
Cc1ccc(-c2noc(C3CCCN(C(=O)c4ccc(C(C)(C)C)cc4)C3)n2)o1 (stereo not drawn) | 36.1* | 1.6 | 20.2* | -2.5 | 1.4 | -0.9 | 23.4* | 37.0*
CCCC(=O)OCC(=O)c1[nH]c(C)c(C(C)=O)c1C | 0.5 | -1.7 | -0.9 | 5.6 | -3.5 | -1.0 | . | .
COc1cc(COc2ccc3c(C)c(Cc4ccccc4)c(=O)oc3c2)cc(OC)c1OC | 50.5* | 1.1 | 17.3* | -1.9 | 3.1 | -6.5 | 36.2* | 57.5*
CC(C)(C)c1nc2c(s1)CCc1onc(-c3ccc(Cl)cc3)c1-2 | -7.0 | 5.2 | -4.0 | 0.7 | -2.7 | 0.4 | . | .
CC1(OC(=O)c2cnc3ccccc3n2)C(=O)C=C2C=C(C3CC3)OC=C2C1=O (stereo not drawn) | 76.1* | 42.6* | 57.7* | 65.7* | 37.9* | 48.1* | 27.0* | .
O=C(CSc1nnc2ccc(-c3ccccn3)nn12)Nc1ccc(F)cc1F | 4.1 | 5.3 | -2.5 | -1.1 | 1.8 | 1.3 | . | .
Cn1c2ccccc2c2cc(/C=N/NC(=O)c3cc(O)cc(O)c3)ccc21 | -42.6 | -35.2 | -28.8 | 12.1 | -3.6 | 8.3 | . | .
CC(=O)N1CCN(c2ccc(NC(=S)NC(=O)c3ccc(C)c([N+](=O)[O-])c3)cc2)CC1 | 42.8* | 6.7 | 20.3* | 1.7 | 0.8 | 1.9 | 31.7* | 55.9*
CC(Sc1ccsc1[N+](=O)[O-])C(=O)NCc1ccco1 (stereo not drawn) | 2.2 | 15.9 | -4.6 | 4.6 | -8.5 | 1.6 | . | .
O=[N+]([O-])c1cccc(OCCCN2CCC(Cc3ccccc3)CC2)c1 | 32.0* | 2.8 | 15.8* | 3.0 | -5.8 | -0.1 | 19.5* | .
